Data from ChEMBL document CHEMBL1961873, “Compounds: GSK PKIS; Assays: Nanosyn kinase panel” (2012).

target: Mast/stem cell growth factor receptor Kit (Homo sapiens) (UniProt P10721); settings: at 1 µM
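Also: values given as mean inhibition of KIT.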

Mast/stem cell growth factor receptor Kit (Homo sapiens), sequence (P10721 whole entry): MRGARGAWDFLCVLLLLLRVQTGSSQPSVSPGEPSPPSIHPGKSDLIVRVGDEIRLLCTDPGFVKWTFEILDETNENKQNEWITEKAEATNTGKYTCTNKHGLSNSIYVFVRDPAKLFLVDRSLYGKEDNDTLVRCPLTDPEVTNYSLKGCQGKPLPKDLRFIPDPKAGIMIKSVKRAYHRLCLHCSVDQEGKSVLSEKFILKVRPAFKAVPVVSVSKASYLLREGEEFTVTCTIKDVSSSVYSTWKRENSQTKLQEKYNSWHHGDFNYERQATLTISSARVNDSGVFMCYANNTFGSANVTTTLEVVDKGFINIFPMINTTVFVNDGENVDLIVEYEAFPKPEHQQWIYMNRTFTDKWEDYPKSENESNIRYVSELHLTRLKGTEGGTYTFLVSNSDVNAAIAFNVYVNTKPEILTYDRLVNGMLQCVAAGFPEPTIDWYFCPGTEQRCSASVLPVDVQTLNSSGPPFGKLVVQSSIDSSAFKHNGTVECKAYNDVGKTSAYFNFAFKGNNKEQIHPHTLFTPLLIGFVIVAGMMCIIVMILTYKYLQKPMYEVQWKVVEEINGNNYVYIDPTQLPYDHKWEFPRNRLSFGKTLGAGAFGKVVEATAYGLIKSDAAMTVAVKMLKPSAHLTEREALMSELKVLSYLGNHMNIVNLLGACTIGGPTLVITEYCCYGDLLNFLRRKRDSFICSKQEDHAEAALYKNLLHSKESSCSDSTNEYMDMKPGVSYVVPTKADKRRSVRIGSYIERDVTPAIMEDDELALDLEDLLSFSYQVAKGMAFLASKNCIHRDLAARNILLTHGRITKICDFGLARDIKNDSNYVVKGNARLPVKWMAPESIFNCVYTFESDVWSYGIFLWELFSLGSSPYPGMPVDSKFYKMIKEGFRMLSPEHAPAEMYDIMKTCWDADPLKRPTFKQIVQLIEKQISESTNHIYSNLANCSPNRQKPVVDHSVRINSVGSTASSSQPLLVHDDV

Structure (SMILES)	inhibition
N#Cc1c(NC(=O)c2cccc3ccccc23)sc2c1CCCC2	0.84%
COc1cc(C=NNc2ncnc3c2cnn3-c2ccccc2)ccc1O	67%
CC(C)=Cc1cccc2c1/C(=N/Nc1ccc(S(N)(=O)=O)cc1)C(=O)N2	67.5%
Cc1ccc(NC(=O)c2ccnc(N3CCCC3)c2)cc1-c1ccc(C(=O)NCC2CC2)cc1	2.92%
Nc1nc(-c2ccc3c(c2)C(=Cc2cc(Br)c(O)c(Br)c2)C(=O)N3)cs1	3.41%
CS(=O)(=O)CCNCc1ccc(-c2ccc3ncnc(Nc4ccc(OCc5cccc(F)c5)c(C(F)(F)F)c4)c3c2)o1	4.6%
COc1ccc(-c2coc3ncnc(N)c23)cc1	21.7%
CCCN1CCC=C(c2ccc(Nc3nc(Nc4ccccc4C(N)=O)c4cc[nH]c4n3)c(C)c2)C1	11.6%
O=C1NC(=O)C(c2cccc(Cl)c2)=C1Nc1ccc(O)c(Cl)c1	-2.75%
COc1cc2ncn(-c3cc(O[C@H](C)c4ccccc4Cl)c(C(N)=O)s3)c2cc1OC	27.1%
CC1=C(C(=O)Nc2ccc3[nH]ncc3c2)C(c2ccc3ccccc3c2)CC(=O)N1 (stereo not drawn)	7.55%
O=C1NC(=O)C(c2ccc(Cl)cc2)=C1Nc1ccc(Cl)c(C(=O)O)c1	-0.38%
c1cnn2ncc(-c3ccnc(Nc4ccc5c(c4)OCCO5)n3)c2c1	106%
COc1cc2ncn(-c3cc(O[C@@H](C)c4ccccc4Cl)c(C(N)=O)s3)c2cc1OC	11.9%
CCn1c(-c2nonc2N)nc2c(C#CC(C)(C)O)nc(CN3CCCC3)cc21	0.93%
CCn1c(-c2nonc2N)nc2ccncc21	-2.36%
CNC(=O)c1cncc(/C=C/c2c(Cl)cccc2Cl)c1	33.4%

Structure (SMILES)	inhibition
Cc1nnc(-c2ccc(C)c(-c3ccc(C(=O)Nc4cccc(C#N)c4)cc3)c2)o1	6.9%
CN(C)c1cc2c(Nc3ccc4nc(Cc5ccccc5)[nH]c4c3)ncnc2cn1	19.2%
Cc1cccc(-c2n[nH]cc2-c2ccc3ncccc3n2)n1	2.16%
CS(=O)(=O)CCN(CC#N)Cc1ccc(-c2ccc3ncnc(Nc4ccc(OCc5cccc(F)c5)c(Cl)c4)c3c2)o1	0.7%
CCn1c(-c2nonc2N)nc2c(C#CC(C)(C)O)nc(OC[C@@H](N)c3ccccc3)cc21	2.86%
CC(=O)Nc1cccc(C#Cc2cncnc2Nc2ccc(OCc3cccc(F)c3)c(Cl)c2)n1	2.11%
CC1=C(C(=O)Nc2ccc3[nH]ncc3c2)C(c2ccc(Cl)c(Cl)c2)CC(=O)N1 (stereo not drawn)	2.48%
O=C1Nc2ccc(C(=O)c3ccco3)cc2C1=Cc1cc(Cl)c(O)c(Cl)c1	63.5%
CS(=O)(=O)Nc1ccc(N/C=C2\C(=O)Nc3ccccc32)cc1	86.6%
COc1cc2ncn(-c3cc(OCc4ccccc4Cl)c(C(N)=O)s3)c2cc1OC	15.6%
Fc1cccc(COc2ccc(Nc3ncnc4sc(-c5cccs5)cc34)cc2Cl)c1	6.67%
[O-][S+]1CCN(Cc2ccc(-c3ccc4ncnc(Nc5ccc(OCc6ccccc6)c(F)c5)c4c3)o2)CC1	3.42%
Cc1ccc(C(=O)NC2CCCCC2)cc1-c1ccc(C(=O)NCC2CC2)cc1	4.9%
Cc1nn(C)c2cc(N(C)c3ccnc(Nc4cccc(S(N)(=O)=O)c4)n3)ccc12	88%
CCN1CCC(CC(=O)Nc2n[nH]c3nc(-c4cccs4)c(Br)cc23)CC1	-0.08%
COc1ccc(-c2nn3ncccc3c2-c2ccnc(Nc3ccc(Cl)c(C(F)(F)F)c3)n2)cc1	8.96%
